Screens as filed in PubChem.
This is a sample that favours compounds with a hit; in the whole collection about 15% have one here.
Sm TGR inh: blocks Schistosoma mansoni thioredoxin glutathione reductase; purified TGR, DTNB reduction, TNB absorbance 405 nm; Q962Y6; 360,000 tested, 3% active; Potency, µM (series often up to 114 µM), for the others: at the top dose activity change, negative = inhibition, hits mostly inhibitors; also: potency is read from the fitted curve at half-maximal effect; % is scaled to controls: 0 for no effect and ±100 for the full control effect; nearly all actives have a fitted effect of over 60% in size
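Kinetic colorimetric format: TGR-catalysed, NADPH-driven DTNB reduction monitored via TNB absorbance. Enzyme dispensed at 20 nM; compound exposure 15 min at room temperature before reaction start.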
SARS PLP yeast: SARS-CoV PLP inhibition in yeast; S. cerevisiae expressing SARS-CoV PLpro, growth rescue; Potency, µM (doses to about 32.9 µM), without a hit: at the top dose activity, positive = growth rescue, most hits filed as activators; 330,000 tested, 0.19% active; calls by dose curve; also: potency is read from the fitted curve at half-maximal effect; 0% is about no effect; nearly all actives have a fitted effect of over 55% in size
HCMV antiviral: blocks human cytomegalovirus replication | HFF cells, HCMV-luciferase reporter, 72 h; active compounds read low | activity change, negative = inhibition, % at 57.5 µM | 410,000 tested, 4.5% active; in the data active = activity change below about -60%; inconclusive = no clear call, values can overlap the other calls; inactive = above about -39%; also: % is scaled to controls: 0 for no effect and ±100 for the full control effect
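Luciferase read-out from HCMV-luciferase-infected HFFs (MOI 1 PFU/cell) 72 h post infection at 37C; compounds added after 16 h cell attachment; activity normalized between buffer-only basal and Salinomycin (10uM) inhibitor controls.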
Pf growth 48h: inhibits P. falciparum growth in the first generation, 48 h; P. falciparum luciferase growth in erythrocytes, 48 h; Potency, µM (titrated, usually from 28.7 µM), inactives show top-dose activity change, negative = inhibition, most hits filed as inhibitors; 310,000 tested, 5.9% active; AID 504832; also: potency is read from the fitted curve at half-maximal effect; % is scaled to controls: 0 for no effect and ±100 for the full control effect
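In quantitative HTS format, infected erythrocytes bearing luciferase-reporter parasites were treated for a single generation at 37 C. Luminescence after adding detection reagent served as the growth measure.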
Pf growth 96h: P. falciparum growth inhibition at 96 hour, primary screen for plastid delayed-death inhibitors | P. falciparum luciferase reporter growth, 96 h | Potency, µM (titrated, usually from 28.7 µM), for the others: at the top dose activity change, negative = inhibition, usual class: inhibitors | 320,000 tested, 6.9% active; also: potency is read from the fitted curve at half-maximal effect; % is scaled to controls: 0 for no effect and ±100 for the full control effect
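Delayed-death screen, second-generation endpoint: infected erythrocytes, 2% hematocrit, 0.05% parasitemia final; 96 hours at 37 C, 5% CO2; luciferase detection reagent; luminescence decrease equals reduced growth.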
HCV inhibitor: blocks hepatitis C virus; 340,000 tested, 3.4% active; AID 651820; Potency, µM (top dose mostly 41.8 µM), for the others: at the highest dose activity change, negative = inhibition, most hits filed as inhibitors; Huh7.5.1 HCVcc-Cre infection, luciferase reporter, 44 h; also: potency is read from the fitted curve at half-maximal effect; % is scaled to controls: 0 for no effect and ±100 for the full control effect
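A cell-based infection assay in which seeded cells (1,000 per well) receive test compound after 4 h, are inoculated with HCVcc-Cre at approximately 0.5 moi, and are incubated 44 h before luminescence detection.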
An asterisk follows results filed as active; ? = inconclusive; / = no result given; [ ] = remark or other dose. Unless noted, calls follow the shape of the dose curve; as a rule, active = well fitted curve in the direction sought with a large enough effect; inconclusive = small, poorly fitted or top-dose-only effect, or another doubt; inactive = no such curve, though single readings can be large; an effect the other way counts as inactive or inconclusive.

SMILES	Sm TGR inh	SARS PLP yeast	HCMV antiviral	Pf growth 48h	Pf growth 96h	HCV inhibitor
CCCC1=Nc2cc(C(=O)NCCCOC(C)C)ccc2Sc2ccccc21	-16.4%	-0.6%	?	11.7µM*	10.1%	?
COc1ccc(CCNC(=S)NC(=O)c2cccc([N+](=O)[O-])c2)cc1OC	1.1%	-0.9%	13.3	44.6%	-7.8%	?
O=C1CN(C(=O)c2ccc(S(=O)(=O)N3CCCC3)cc2)C(c2ccc(F)cc2)c2cc(Br)ccc2N1 (centres undefined)	0.2%	/	-26.8	/	/	/
O=[N+]([O-])c1ccc(N2CCCC2)c2ncccc12	5.1%	-2.2%	-10.9	13.0%	?	?
Cc1ccccc1CN(C)C(=O)[C@H](Cc1ccccc1)NC(=O)c1ccco1	-8.9%	14.9%	-6.3	?	8.28µM*	-1.6%
Cc1cc(C)nc(NC(=O)/C=C/c2cccs2)c1	2.9%	-13.9%	115.7	117.1%	199.3%	?
Cn1c(=O)n(C)c2cc(N3CCOCC3)c(NC(=O)c3cccc(Cl)c3)cc21	-6.2%	-0.5%	2.7	-0.4%	1.65µM*	?
CC(C)=CC(=O)Nc1nc2ccc([N+](=O)[O-])cc2s1	8.5%	-2.3%	?	?	11.3%	-15.0%
C=C(C)c1cccc(C(C)(C)NC(=O)N2CCN(CC(N)=O)CC2)c1	44.7µM*	5.3%	-2.9	-19.8%	4.2%[5.75 µM]	-9.2%
Cc1cc(C)c(C(=O)O)c(Cl)n1	39.8µM*	0.6%	-21.3	38.3%	21.7%	11.7%
CN1CCc2c(sc3c2c(=O)n(-c2ccc(Cl)cc2)c2nncn32)C1	-22.8%	-2.7%	21.6	-8.8%	/	8.9%
CC(C)(C)OC(=O)NCc1n[nH]c(=S)n1C1CC1	7.0%	-1.1%	21.6	22.2%	-2.6%	24.0%
CC1CCC2C(=O)N(c3cccc(OS(=O)(=O)c4ccccc4)c3)C(=O)C2C1 (centres undefined)	11.4%	14.2%	-35.3	?	190.5%	28.9%
CCOc1nc(Nc2ccc(OC)c(Cl)c2)nc(N2CCN(c3ccc(OC)cc3)CC2)n1	-23.8%	17.5%	?	/	?	10µM*
O=C(Nc1nccs1)c1ccc(S(=O)(=O)NCc2cccs2)cc1	0.3%	2.8%	?	-18.7%	/	10µM*
CN1CCN(CC2(O)CCN(S(=O)(=O)c3ccc(Cl)cc3)CC2)CC1	-12.6%	2.8%	-68.7*	?	-18.7%	-7.8%
O=c1cc(C(Cl)(Cl)Cl)oc2c1ccc1ccccc12	-34.7%	0.1%	-104.9*	0.131µM*	0.262µM*	?
CC1(C)CC(=O)c2cc(OCC(=O)N3CCCCCC3)ccc2O1	4.8%	9.7%	16.9	?	13.1µM*	6.4%
CCN(CC)c1cc(CS(=O)c2ccccc2)nc(-c2ccccc2)n1 (centres undefined)	/	/	-60.7*	/	/	?
COC(=O)c1ccc(NC(=O)c2c(Br)cnn2C)cc1	14.1µM*	-1.8%	?	19.3%[0.00184 µM]	?	10.2%
CC1(C(=O)N/N=C/c2c(F)c(F)c(F)c(F)c2F)CC1(Cl)Cl (centres undefined)	/	/	?	/	/	11.2µM*
CC(=O)c1cccc(NC(=O)NC(C)c2ccc3c(c2)OCO3)c1 (centres undefined)	16.9%	1.6%	-11.3	-12.2%	-18.6%	-11.4%
CC1CCCCN1S(=O)(=O)c1ccc2[nH]c(=O)cc(C(=O)NCCc3ccc(Cl)cc3)c2c1 (centres undefined)	17.9%	/	-18.2	/	/	/
O=C1CCCCN1CCCC(=O)N1CCCC(Nc2ccc(F)c(F)c2)C1 (centres undefined)	-23.2%	2.9%	52.2	-12.7%	70.4%	11.1%
Nc1cc(=O)[nH]c(SCC(=O)NCCC2=CCCCC2)n1	/	2.2%	45.3	/	/	-4.0%
SMILES	Sm TGR inh	SARS PLP yeast	HCMV antiviral	Pf growth 48h	Pf growth 96h	HCV inhibitor
CC(=Cc1ccccc1)C(=O)c1ccccc1	/	/	-26.0	/	/	/
OCc1ccc(O)c2ncccc12	22.4µM*	5.0%	-97.7*	9.28µM*	?	11.2µM*
Cc1nn(C)c(C(=O)Sc2cccc(Cl)c2)c1[N+](=O)[O-]	1.41µM*	-0.4%	-4.5	22.9%	-29.4%	3.7%
Cc1cc(C)n(-c2ccc(Cl)c(C(=O)O)c2)n1	4.9%	-0.4%	-24.8	72.7%	21.4%	28.0%
O=C(CN1CCN(C(=O)c2ccco2)CC1)Nc1cc(C(F)(F)F)ccc1Cl	-10.0%	12.1%	/	1.65µM*	/	13.0%
Cc1cc(C)n2nc(SCc3cccc(S(=O)(=O)N(C)C)c3)nc2n1	13.4%	4.1%	-38.8	-42.6%	?	?
CC(C)C(=O)Nc1ccc2nc(SCC(=O)N3CCc4ccccc43)sc2c1	-9.7%	/	-10.9	/	/	/
O=C(NCc1ccco1)c1ccc2ccccc2c1	-34.7%	-20.5%	18.7	35.7%	83.9%	-0.7%
O=S(=O)(Cc1ccccc1Cl)NCCc1ccccc1	6.2%	0.7%	?	-6.2%	4.3%	1.7%
COc1ccc(OC)c(S(=O)(=O)N2CCN(c3c(C)cccc3C)CC2)c1	?	-8.1%	?	?	4.65µM*	-5.6%
COc1ccc(NC(=O)Nc2cccc(OCc3cc(=O)n4cccc(C)c4n3)c2)c(OC)c1	1.3%	/	-19.4	/	/	/
CC(=O)N1CCC2(CC1)CC(=O)c1cc(OCC(=O)N3CCCC3)ccc1O2	-4.0%	2.8%	-21.9	0.7%	?	10.0%
CCN(CC)C(=O)CSc1nnc([C@@H](N)C(C)C)o1	11.3%	1.7%	-30.2	-2.5%	35.5%	-7.0%
Oc1c(Br)cc(-c2ccccc2)cc1Br	/	/	-25.3	/	/	3.2%
O=C(Nc1ccccc1C(=O)N1CCCC1)c1ncoc1-c1cccc(Cl)c1	8.2%	-14.8%	4.0	14.2%	?	5.6%
c1csc(C(c2nnnn2C2CCCCC2)N2CCCC3(CCCCC3)C2)c1 (centres undefined)	-0.4%	23.4%	?	2.62µM*	?	24.7%
CCN(CC)S(=O)(=O)c1ccc2oc(Nc3ccc4c(c3)OCCO4)nc2c1	-7.3%	2.5%	38.0	?	/	10µM*
COc1ccc(-c2nnc(SCC(=O)N3CCOCC3)o2)cc1	5.6%	8.3%	103.5	140.6%	/	0.2%
O=c1c2ccccc2nc(/C=C/c2ccccc2O)n1-c1ccccc1O	-19.1%	-3.1%	-98.3*	?	?	/
CCOC(=O)[C@]12Cc3cc(Cl)ccc3[C@H]1N(C1CCCCC1)C(=O)c1cc(OC)ccc12	/	/	-103.8*	/	/	/
O=C(CSc1nnc(Cc2ccccc2)o1)NCc1ccco1	44.7µM*	0.1%	54.8	-15.4%	-23.2%	4.3%
